Test results reported in PubChem BioAssay (NCATS).
Records with an inconclusive call do not appear. Where a call stands in place of a potency, no number is given. Activity calls are given as the source filed them. Calls come from the whole dose curve; as a rule, active = well fitted inhibition curve with a large enough effect; inconclusive = small, poorly fitted or top-dose-only effect; inactive = flat fitted curve, though single readings scatter.

Each compound was assayed on ICS (assay: qHTS profiling for inhibitors of Plasmodium falciparum proliferation (AID 504749; note: nearly all actives have a fitted effect of over 60% in size)). Settings: P. falciparum in erythrocytes, SYBR Green DNA, 72 h; series mostly up to 12.8 µM.
Procedure, shortened: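 Readout was DNA-dye fluorescence from lysed cultures, ex 485/em 535 nm. Parasitized red cells had grown 72 h with compound; data scaled between 0.29 uM artemisinin and DMSO wells and corrected using vehicle-only plates.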
Potency is the fitted concentration of half-maximal effect.

| Structure (SMILES) | Potency |
| --- | --- |
| CC(C)=CCC[C@](C)(O)C1CC=C(C)CC1 (stereo not given in full) | inactive |
| CO[C@]12C(COC(N)=O)C3=C(C(=O)C(C)=C(N)C3=O)N1CC1NC12 (stereo not given in full) | 355 nM (active) |
| C[C@]1(c2ccccc2)OC(C(=O)O)=CC1=O | inactive |
| CC(=O)N[C@H](CC(C)C)C(=O)O | inactive |
| COc1ccc2cc(C(C)CO)ccc2c1 (stereo not given) | inactive |
| COC1C=CO[C@@]2(C)Oc3c(C)c(O)c4c(O)c(c(C=NN5CCN(C)CC5)c(O)c4c3C2=O)NC(=O)/C(C)=C\C=CC(C)C(O)[C@@H](C)C(O)C(C)[C@H](OC(C)=O)C1C (stereo not given in full) | 89.1 nM (active) |
| CC1CCC(C(C)C)C(=O)C1 (stereo not given) | inactive |
| CNC1CC(N)[C@H](O)[C@@H](O[C@@H]2OC(CO)C3OC4(OC(C(N)CO)C(O)C(O)C4O)O[C@@H]3[C@H]2O)C1O (stereo not given in full) | inactive |
| CCCC(=O)O[C@]1(C(=O)CO)CCC2[C@@H]3CCC4=CC(=O)CC[C@]4(C)C3C(O)C[C@]21C (stereo not given in full) | inactive |
| CC(=O)[C@]1(O)CCC2C3C=C(Cl)C4=CC(=O)C5CC5[C@@]4(C)C3CC[C@]21C (stereo not given in full) | inactive |
| CC(=O)N[C@@H]1C(O)OC(CO)C(O)C1O (stereo not given in full) | inactive |
| O=C1OC(CO)C(O)C(O)C1O (stereo not given) | inactive |
| CNC1C(OC2C(O[C@@H]3C(O)C(O)[C@@H](N=C(N)N)C(O)C3N=C(N)N)OC(C)[C@@]2(O)CO)OC(CO)C(O)C1O (stereo not given in full) | inactive |
| COc1cc(C2c3cc4c(cc3C(O[C@@H]3OC5COC(c6cccs6)OC5C(O)C3O)C3COC(=O)C23)OCO4)cc(OC)c1O (stereo not given in full) | 1260 nM (active) |
| Nc1nc2ncc(CNc3ccc(C(=O)NC(CCC(=O)O)C(=O)O)cc3)nc2c(=O)[nH]1 (stereo not given) | inactive |
